This is a sample that favours compounds with a hit; in the whole collection about 2.8% have one here.
Mcl-1 Bim block = inhibitors of Bim-Mcl-1 interaction, human; inhibition, % at 10 µM; Q07820; Bead-based flow cytometry, Bim peptide-Mcl-1 binding; 190,000 tested, 0.1% active; in the data active = inhibition above about 40%;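 note: 0% = no compound tracer wells and 100% = peptide blocker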
Target sequence (Q07820 whole entry, looked up): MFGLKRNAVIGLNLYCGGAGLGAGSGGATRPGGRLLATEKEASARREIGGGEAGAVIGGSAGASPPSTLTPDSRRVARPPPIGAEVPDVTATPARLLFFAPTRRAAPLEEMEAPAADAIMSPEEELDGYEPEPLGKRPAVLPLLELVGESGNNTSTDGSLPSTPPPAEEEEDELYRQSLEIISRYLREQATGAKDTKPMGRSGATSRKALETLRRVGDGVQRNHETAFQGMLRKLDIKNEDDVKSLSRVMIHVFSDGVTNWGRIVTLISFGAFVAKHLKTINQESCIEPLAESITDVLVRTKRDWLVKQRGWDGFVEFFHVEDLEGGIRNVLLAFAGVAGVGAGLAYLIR
L929 necroptosis = L929 zVAD cell death inhibition; L929 zVAD necroptosis rescue, ATP luminescence, 24 h; with zVAD 60 µM; viability rescue, % at 10 µM; 220,000 tested, 0.38% active;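 active = activation, scaled between plate controls, above about 75%, limit read from the data; inactive = activation under that limit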;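 note: 0% = zVAD with DMSO and 100% = DMSO alone without zVAD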
Mcl1-Noxa inh = disrupts binding of human Mcl-1 to Noxa peptide. Q07820. TR-FRET Mcl-1/Noxa peptide binding, 2 h. inhibition, % at 21.7 µM. 220,000 tested, 1.5% active;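 active = compounds that cut the protein-peptide binding signal by more than 50% relative to plate controls in a single-dose test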;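 note: His-tagged Mcl-1 with rhodamine Noxa BH3 peptide and terbium anti-His antibody; 0% = Mcl-1 plus Noxa peptide wells and 100% = peptide-only wells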
m-calpain inh = inhibitors of pig calpain II. purified calpain II, fluorogenic peptide substrate, 30 min. inhibition, % at 16 µM. 220,000 tested, 0.37% active;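 active = inhibition above about 50%, limit read from the data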
Mcl1 Bid PPI = Mcl-1/Bid interaction inhibition; Q07820; TR-FRET Mcl-1/Bid-Dy647 peptide binding, 1536-well; inhibition, % at 21.7 µM; 220,000 tested, 0.97% active; AID 1021;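 active = compounds that cut the binding signal by more than half at the single screening dose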;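 note: His-tagged Mcl-1 with europium anti-His antibody binding Bid BH3 peptide; 0% = Mcl-1 plus peptide wells and 100% = peptide-only wells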
TNF necrop inh = TNF-alpha cell death inhibition in Jurkat FADD-/- cells; 220,000 tested, 0.068% active; activation (protection from cell death), % at 10 µM; Jurkat FADD-/- TNF necroptosis rescue, ATP luminescence, 24 h; 0 = TNF only, 100 = no-TNF cells;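 active = activation, meaning protection from cell death, of at least 50% relative to plate controls; inactive = activation below 50%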;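 note: necroptosis triggered by 40 ng/mL TNF-alpha added together with compound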
* = called active by the depositor; i = inactive; . = not tested or not shown.

SMILES | Mcl-1 Bim block | L929 necroptosis | Mcl1-Noxa inh | m-calpain inh | Mcl1 Bid PPI | TNF necrop inh
O=[N+]([O-])/C(C(Cl)=C(Cl)Cl)=C(\Nc1ccc(F)cc1)n1cncn1 | 3 | 0 | 20 | -2 | 73* | -1
S=C(Nc1ccccc1Cl)N(Cc1ccccc1)Cc1ccccn1 | 0 | 1 | 4 | 21 | -28 | -1
COc1ccc(/C=C2\SC(=O)N(CC(=O)NCCC(C)C)C2=O)cc1OC | . | 3 | -6 | -287 | -5 | 2
CC1=CC2=NC(=O)/C(=C/c3cccn3Cc3ccccc3)C(=N)N2O1 | . | -1 | 16 | -1 | -1 | -5
O=C(CN1C(=O)NC(c2ccccc2)(c2ccccc2)C1=O)Nc1ccc2[nH]c(=O)[nH]c2c1 | . | 1 | 64* | -33 | -33 | 0
Cc1ccc(/C=C/C(=O)N2CCc3ccccc32)o1 | -5 | 3 | 61* | -31 | -89 | -5
C#CCOCCOCCOCCNc1nc(N2CCN(C(=O)C([C@@H](C)CC)n3cc(C(N)CC(C)C)nn3)CC2)nc(N2CCN(C(=O)[C@H](CCC(=O)O)n3cc(C(N)CC(C)C)nn3)CC2)n1 (some centres undefined) | 0 | 0 | -12 | -14 | 3 | 1
CN(C)c1ccc(C(CNS(=O)(=O)c2ccc(F)c(F)c2)c2c[nH]c3ccccc23)cc1 (centres undefined) | -5 | 3 | 21 | 1 | -56 | 2
COc1ccc(/C=C2\SC(=O)N(CC(=O)NNC(=O)c3ccccc3O)C2=O)cc1OC | -6 | 1 | 53* | -177 | 60* | 2
CC(=O)c1cccc(NC(=O)c2c(F)c(F)c(F)c(F)c2F)c1 | -2 | 2 | 3 | 51* | -20 | 4
O=C(O)C(O)Cc1c[nH]c2ccccc12 (centres undefined) | -3 | 0 | 25 | 12 | 1 | -1
CCOc1ccc(-c2ccc(/C=C3/C(=N)N4C=CSC4=NC3=O)o2)c([N+](=O)[O-])c1 | 1 | 1 | 129* | 13 | 89* | 2
COc1cccc(CNc2ccc([N+](=O)[O-])cc2Cl)c1O | -4 | 0 | 11 | 35 | -9 | 3
Cc1ccc(-c2nc3cnccn3c2Nc2ccccc2)o1 | -2 | 0 | 44 | -326 | -20 | -4
O=C(CCCN1C(=O)c2ccccc2C1=O)Nc1ccccc1 | . | 0 | -17 | 2 | 78* | 3
CC(=O)Oc1ccc(C(c2ccc(OC(C)=O)cc2)c2ccccn2)cc1 | -2 | 0 | 32 | 13 | 87* | -3
CCOC(=O)C1CCN(C(=O)Nc2ccc(OC(F)(F)F)cc2)CC1 | . | 0 | 9 | -1 | -1 | 1
C=C(C(=O)c1ccccc1)C(C(=C)C(=O)c1ccccc1)c1ccc(OC)cc1 | . | 8 | 7 | 16 | 69* | -23
CCc1nnc(NC(=O)c2ccc(-c3cc(C(F)(F)F)ccc3Cl)o2)s1 | -1 | 0 | -2 | 3 | -8 | -1
Cc1cc(=O)oc2cc(OCC(=O)N/N=C/c3ccccc3[N+](=O)[O-])ccc12 | 1 | 1 | 50 | -57 | 63* | -1
COC(=O)c1sc2nc(C)nc(SCC(=O)N3CCC(C(=O)O)CC3)c2c1C | -1 | 8 | 9 | -38 | -9 | 0
C[C@@H](C(=O)Nc1nc2ccc(F)cc2s1)N1C(=O)C2CC=CCC2C1=O (some centres undefined) | -2 | 3 | -8 | -23 | 95* | 0
CCOc1cc(S(=O)(=O)NCc2ccccn2)c(C)cc1C | 0 | 0 | 9 | 2 | -8 | -3
CCN1C(=O)c2cccc3c(S(=O)(=O)Nc4ccccc4OC)ccc1c23 | -5 | 0 | 21 | 5 | 75* | -5
CNc1ccccc(-c2ccc3cc4c(cc3n2)OCO4)c1=O | -2 | 0 | 44 | 2 | -94 | -3
SMILES | Mcl-1 Bim block | L929 necroptosis | Mcl1-Noxa inh | m-calpain inh | Mcl1 Bid PPI | TNF necrop inh
O=C(CCCCCCN1C(=O)c2ccccc2C1=O)N1CCC(c2ccccc2)C1 (centres undefined) | 0 | 0 | 0 | 53* | -5 | 0
Cc1ccc(Nc2cc(-n3nc(C)cc3C)ncn2)c(C)c1 | 5 | -1 | 56* | 29 | -14 | -1
CCOC(=O)c1c(NC(=O)CSc2ncnc3ccccc23)sc(C)c1C | 0 | 2 | 20 | -11 | 59* | 1
Cc1cc(N2CCN(C)CC2)n2cc(-c3ccc(F)cc3)nc2n1 | -1 | 0 | 58* | -499 | -22 | -2
O=c1c2cnn(-c3ccccc3Cl)c2ncn1Cc1cccnc1 | 0 | 0 | -2 | 16 | 1 | -2
CN(C)S(=O)(=O)c1cccc(-c2nn(-c3ccccc3)cc2/C=C(\C#N)c2nc3ccccc3[nH]2)c1 | -3 | 2 | 4 | -103 | 5 | -10
Cc1[nH][nH]c(=O)c1C(c1c(C)[nH][nH]c1=O)c1cn(Cc2cccc3ccccc23)c2ccccc12 | -1 | 0 | -58 | -225 | -105 | -23
O=C(O)c1cc(-c2ccc(/C=N/Nc3ccc([N+](=O)[O-])cn3)o2)ccc1Cl | 1 | 3 | 16 | -55 | -20 | 0
Nc1c(C(=O)NC2CC2)sc2nc3c(c(-c4ccco4)c12)CC/C3=C/c1ccco1 | 35 | 0 | 97* | -21 | 84* | 2
CN1CCN(S(=O)(=O)c2ccc(NC(=O)Cc3cccs3)cc2)CC1 | 0 | 0 | 13 | -23 | -35 | 1
CCN(CC)CCNC(=O)/C(=C/c1cn(CC)c2ccccc12)NC(=O)c1cc(OC)c(OC)c(OC)c1 | 2 | 1 | 16 | 21 | -52 | 3
CCOC(=O)c1cnc(-n2nc(C)cc2C)nc1Nc1ccc(N(C)C)cc1 | 8 | 1 | 72* | 15 | -14 | -2
COC(=O)Cc1c(O)ccn(Cc2cccc3ccccc23)c1=O | 3 | 0 | -2 | 10 | -25 | 0
COc1ccc(/C=N/n2c(=O)[nH]c3c([nH]c4ccc(Br)cc43)c2=O)cc1CN1CCOCC1 | -3 | 0 | 54* | -103 | 10 | -1
Cc1c(Br)cccc1NC(=O)c1sccc1-n1cccc1 | -2 | 1 | 2 | -16 | -33 | 1
CC1CCN(C2(O)C(=O)Nc3ccc(Br)cc32)CC1 (centres undefined) | 93* | 0 | -1 | 20 | -16 | 0
Cc1cc(/C(N)=N/OC(=O)Nc2ccc(Cl)cc2)no1 | . | 1 | -2 | 8 | -8 | 1
N#Cc1c(N)sc(=S)c2c1CCN(Cc1ccccc1)C2 | 3 | . | 71* | -424 | -1 | .
O=C(COc1ccccc1)N/N=C/c1cc2c(cc1[N+](=O)[O-])OCO2 | -3 | 0 | 19 | -14 | -26 | 0
Cc1ccc(S(=O)(=O)N2c3ccccc3-c3c(ssc3=S)C2(C)C)cc1 | 1 | -1 | 13 | 7 | -54 | 2
O=C(CNC(=O)c1ccco1)NCC(=O)OCc1ccccc1Br | 43* | 0 | -14 | 20 | -12 | -1
CC1CCN(c2c(NCc3ccc(C(=O)N4c5ccccc5CC4C)cc3)c(=O)c2=O)CC1 (centres undefined) | -6 | 0 | -37 | -10 | -26 | -4
CCN(CC)CCNC(=O)/C(=C/c1cn(C)c2ccccc12)NC(=O)c1ccc(OC)c(OC)c1 | . | 0 | 3 | 5 | 95* | -1
CCc1nnc(NC(=O)CSc2nc(-c3ccc(F)cc3)cc(-c3ccccc3)c2C#N)s1 | -14 | 3 | -14 | -22 | 60* | 5
COc1ccc(S(=O)(=O)N2CCC(C(=O)NCc3cccc(OC)c3)CC2)cc1 | 1 | 1 | -3 | 34 | -2 | 3
O=C1c2ccccc2C(=O)N1CCc1csc(-c2cccc(Cl)c2)n1 | -2 | 0 | 8 | 59* | -7 | -4
CC(=O)N1CCc2c(sc(NC(=O)c3ccc([N+](=O)[O-])o3)c2C#N)C1 | -5 | 61 | 53* | -20 | -33 | -4

Screening results: PubChem, several laboratories
